From PubChem
CYP2C19 activ = human CYP2C19 activators, primary screen, biochemical, luminescence; activation factor at 5 µM; recombinant CYP2C19, luciferin-H EGE luminescence; hits give high values; 0 = fully inhibited enzyme, 1 = untreated enzyme; 96,000 tested, under 10 active;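 active = activation factor of at least 2 at 5 µM in the primary screen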;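 note: 0 = wells with 2.5 mM tranylcypromine and 1 = vehicle-only wells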
CYP2C9 inhib = blockers of cytochrome P450 2C9 activity – biochemical, luminescence, ADME assay, primary screen; inhibition, % at 5 µM; P11712; 20% of 96,000 active; AID 777, 2007; CYP2C9 Supersomes, luciferin-H conversion;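 active = blocking of liver enzyme CYP2C9 beyond about 50% at 5 µM, limit read from the data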
Target sequence (P11712 whole entry, looked up): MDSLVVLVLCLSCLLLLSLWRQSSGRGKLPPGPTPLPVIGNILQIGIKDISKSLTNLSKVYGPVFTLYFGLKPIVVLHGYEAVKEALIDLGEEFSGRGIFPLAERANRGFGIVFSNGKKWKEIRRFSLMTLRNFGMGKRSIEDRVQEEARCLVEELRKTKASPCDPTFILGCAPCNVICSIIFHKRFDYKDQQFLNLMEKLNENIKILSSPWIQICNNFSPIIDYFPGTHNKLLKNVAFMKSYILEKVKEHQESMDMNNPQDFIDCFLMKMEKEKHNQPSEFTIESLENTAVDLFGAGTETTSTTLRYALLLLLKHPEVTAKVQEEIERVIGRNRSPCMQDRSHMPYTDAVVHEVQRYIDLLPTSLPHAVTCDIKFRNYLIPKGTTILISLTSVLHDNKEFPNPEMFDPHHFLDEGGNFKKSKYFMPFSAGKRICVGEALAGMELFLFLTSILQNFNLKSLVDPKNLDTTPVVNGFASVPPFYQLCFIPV
PLAP act = PLAP enzyme activators, biochemical, luminescence, HTS; Alkaline phosphatase, placental type (Homo sapiens), P05187; purified PLAP enzyme, luminescent substrate read-out; hits give high values; activation fold at 20 µM; 1.2% of 96,000 active; AID 696, 2007; in the data active = activation fold above about 2
CYP2C9 act = human CYP2C9 activators, primary screen, biochemical, luminescence. Cytochrome P450 2C9 (Homo sapiens), P11712. recombinant CYP2C9, luciferin-H conversion; hits give high values; factor 1 = untreated enzyme, 0 = blocked. activation factor at 5 µM. 1.4% of 96,000 active. AID 1024, 2008;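 active = activation factor of 2 or more for CYP2C9 at a 5 µM dose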;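 note: 0 = sulfaphenazole-blocked wells and 1 = vehicle-only wells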
CYP2C19 inhib = blockers of cytochrome P450 2C19 activity – biochemical, luminescence, ADME assay, primary screen. AID 778, 2007. inhibition, % at 5 µM. CYP2C19 Supersomes, luciferin-H EGE luminescence, 30 min. 21% of 96,000 active;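 active = CYP2C19 inhibition above a set limit at 5 µM in the primary screen, cut at about 50% in these data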;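 note: plate controls were negative control wells for no effect and 2.5 mM tranylcypromine positive control for full effect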
* = called active by the depositor. Compounds with a hit are over-represented: about 31% of the library has one in this group of screens.

SMILES	CYP2C19 activ	CYP2C9 inhib	PLAP act	CYP2C9 act	CYP2C19 inhib
COC(=O)c1cc(Br)c(=O)n(-c2ccccc2F)c1	0.5	-1.6	1	1	50.6*
CCOC(=O)C(C(=O)Nc1ccccn1)C1CCCCC1 (configuration not stated)	0.8	40.7	1.3	0.6	16.1
COc1ccc(CCNc2c([N+](=O)[O-])c(=O)oc3ccccc23)cc1OC	0.4	44.0	1	0.6	59.4*
O=C(NCCc1c[nH]c2ccccc12)C1Cc2ccccc2CN1C(=O)c1ccco1 (configuration not stated)	0	63.1*	1.7	0.4	95.3*
Cc1ccc(NC(=O)CSCC(=O)N2c3ccccc3CCc3ccccc32)cc1	0.5	63.0*	1	0.4	54.1*
COc1ccc(C2C(C#N)=C(N)Oc3n[nH]c(C)c32)cc1Cn1nc(C)c([N+](=O)[O-])c1C (configuration not stated)	0.4	53.9*	1.4	0.5	56.1*
O=C(Nc1cccc(C(F)(F)F)c1)C1C2CC3OC(=O)C1C3C2 (configuration not stated)	0.9	-42.3	1	1.4	9.0
CN(C)CCNC(=O)c1cc2cc(Br)ccc2oc1=O	0.8	43.7	1.1	0.6	17.9
CCCN(CCC)S(=O)(=O)c1ccc(NS(C)(=O)=O)cc1	1.1	6.6	1.1	0.9	-12.3
O=C(CN(C(=O)CCC(=O)Nc1nccs1)c1ccc2c(c1)OCCO2)NCc1ccco1	0.6	15.5	1	0.8	44.1
O=C(Nc1cccc(O)c1)c1cccc(S(=O)(=O)N2CCCC2)c1	0.9	15.2	0.9	0.8	13.0
COc1ccc(C2OC(=O)CC2C(=O)N2CCN(c3cc(Cl)ccc3C)CC2)cc1OC (configuration not stated)	0.3	85.0*	1.5	0.2	72.6*
CCC(C)(C)NC(=O)C(c1ccc(F)cc1)N(Cc1ccco1)C(=O)c1snc(C(N)=O)c1N (configuration not stated)	1	-5.8	1.1	1.1	-2.6
CC(C)=C1C2CCC1C1C(=O)N(NC(=O)COc3ccc(Cl)c(C)c3)C(=O)C21 (configuration not stated)	0.5	-0.5	1.2	1	49.2
Cc1cc(=O)n2[nH]c(-c3ccc(Cl)cc3)cc2n1	0.2	23.1	1.2	0.8	75.3*
COc1ccc(S(=O)(=O)N(C)c2ccc(C(=O)NCC3CCCO3)cc2)cc1 (configuration not stated)	1.1	52.7*	1	0.5	-5.7
CCOc1ccc(N(CC(=O)NCc2ccccc2)S(C)(=O)=O)cc1	0.5	40.3	1	0.6	50.3*
Cn1c(O)c(C(C#N)=C2N=c3ccccc3=N2)c2ccccc21	0.8	-87.2	0.8	1.9	17.7
O=C1C(O)CC2c3ccccc3CC3(CCCC3)N12 (configuration not stated)	1	16.3	1.1	0.8	1.9
CN(CC(=O)N1CCc2ccccc21)S(=O)(=O)c1ccc(Br)s1	0.1	-23.4	1.2	1.2	93.8*
CCOC(=O)C1C(=O)CC(O)(c2ccccc2)CC1c1ccccc1 (configuration not stated)	0.3	82.0*	1	0.2	73.1*
CCN(CC)S(=O)(=O)c1cc(C(=O)n2cccn2)c(Cl)cc1Cl	0.3	-133.2	1.2	2.3*	66.1*
COc1cc(/C=C(\C#N)C(=O)NCC2CCCO2)c([N+](=O)[O-])cc1OC (configuration not stated)	0.9	-70.1	0.9	1.7	11.1
CC(=O)Nc1ccc(S(=O)(=O)Oc2cccc(N3C(=O)C4CCCCC4C3=O)c2)cc1 (configuration not stated)	0.6	75.1*	1	0.2	40.7
CCn1c(SCC(=O)N2CCCCC2)nnc1-c1ccc(S(=O)(=O)N2CCN(C)CC2)cc1	0.8	-1.3	1.6	1	20.1
SMILES	CYP2C19 activ	CYP2C9 inhib	PLAP act	CYP2C9 act	CYP2C19 inhib
CCOC(=O)Cc1csc(NC(=O)CCNS(=O)(=O)c2ccc3c(c2)CCC(=O)N3)n1	0.9	55.9*	1	0.4	8.3
CC(C)n1c(SCc2ccccc2F)nc2c1c(=O)n(C)c(=O)n2C	0.4	73.7*	1.5	0.3	59.6*
COc1ccc(Oc2nc(Oc3ccc(OC)cc3)nc(Oc3ccc(OC)cc3)n2)cc1	1.1	-12.7	0.9	1.1	-8.9
Fc1ccc2c(c1)C1C=CCC1C(c1cc3c(cc1Br)OCO3)N2 (configuration not stated)	0.7	69.2*	1	0.3	29.7
CCOC(=O)c1cnc(-c2cccc(OC)c2)[nH]c1=O	1	36.1	1.1	0.6	4.3
O=S(=O)(c1ccc(S(=O)(=O)N(Cc2cccs2)CC2CCCO2)cc1)N1CCCCC1 (configuration not stated)	0.3	83.0*	1.5	0.2	72.9*
CCOC(=O)c1c(NC(=S)NC(=O)c2cnn(CC)c2)sc2c1CCC(C)C2 (configuration not stated)	1.1	5.3	0.9	0.9	-8.8
CCOC(=O)c1c(NC(=O)CCC(=O)N2CCOCC2)sc2c1CC(C)(C)OC2	0.7	-19.2	1.3	1.2	26.9
CNC(=O)c1c(NC(=O)c2nc3ccccc3s2)sc2c1CCC2	1	-40.2	1.6	1.4	4.8
NNC(=O)CNC(c1ccccc1)c1cc(Br)ccc1NC(=O)CCN1CCOCC1 (configuration not stated)	0.8	11.3	1.2	0.9	16.1
CCCc1ccc(/C=C2\C(=O)c3ccccc3C(O)=C2C(=O)OCC)cc1	0.2	92.1*	0.8	0.1	78.2*
COc1ccccc1NC(=O)c1ccc(Br)o1	0.7	-137.6	1.1	2.4*	33.2
CCOc1ccc(C=NC23CN4CN(CN(C4)C2)C3)cc1	0.9	-9.4	1.1	1.1	5.3
CCCCn1cnc2c1c(=O)[nH]c(=O)n2CCCC	0.7	14.6	1.3	0.9	31.2
O=C(C(NS(=O)(=O)c1cccs1)c1ccccc1)N1CCN(c2ccccc2)CC1 (configuration not stated)	0.5	27.7	1.5	0.7	53.5*
Cc1cccc(OCC(=O)NC(=S)Nc2ccc(S(=O)(=O)NC3CCCCC3)cc2)c1	0.7	93.2*	1	0.1	29.1
Cc1cccc(-n2nnnc2SCC(=O)c2cc(C)n(Cc3ccco3)c2C)c1	0.5	-157.9	0.8	2.6*	45.7
Cc1ccc(S(=O)(=O)CCC(=O)N2CCc3ccccc32)cc1	1	-116.3	0.9	2.2*	1.4
CCC(C)(C)n1nnnc1C(c1cc2cc(C)ccc2[nH]c1=O)N1CCCC1 (configuration not stated)	1	16.6	1.2	0.8	0.8
COc1ccc(S(=O)(=O)N2CCCC(C(=O)O)C2)cc1Cl (configuration not stated)	1	-7.3	1	1.1	0.2
CC(SCc1cn2cc(Cl)ccc2n1)C(=O)O (configuration not stated)	1	-3.7	1	1	1.7
CCN(CC)CCCN1C(=O)c2oc3ccccc3c(=O)c2C1c1cccc(OC)c1OC (configuration not stated)	0.8	33.4	1.5	0.7	21.2
CN1C(=O)/C(=C\c2ccccc2)Sc2ccc(C(=O)N3CCN(c4ccccn4)CC3)cc21	0.3	76.6*	1.2	0.2	72.1*
COc1ccccc1N1CCN(C(c2ccc(F)cc2)c2nnnn2C(C)C)CC1 (configuration not stated)	0.5	46.0	1.2	0.5	51.7*
Cc1cc(S(=O)(=O)N2CCN(c3ccccc3O)CC2)c(C)s1	0.3	30.2	0.9	0.7	70.8*
CCOC(=O)C1CCN(C(=O)CSCCSCC(=O)N2CCC(C(=O)OCC)CC2)CC1	0.3	7.0	1.6	0.9	73.1*
O=C1c2cccc3cccc(c23)C(=O)N1c1nncs1	1	-13.9	0.8	1.1	3.9
